Several values for one entry are separate records, joined by “and”; a condition that tells them apart may be missing. Equal entries are not always repeated. Records with an inconclusive call do not appear. Values without a mark were called inactive. Calls come from the whole dose curve; as a rule, active = well fitted curve in the direction sought with a large enough effect in the signal ratio, with a control signal flat; inconclusive = small, poorly fitted or top-dose-only effect, or a change in a side signal; inactive = no such curve, though single readings can be large or run the other way; the % refers to the signal ratio.
Target: Glucocorticoid receptor (Homo sapiens) (UniProt P04150)
Experiment: qHTS assay for small molecule agonists of glucocorticoid receptor signaling (AID 588532)
Conditions: HeLa MMTV-bla, beta-lactamase ratio, agonist, 18 h; stronger effect = higher value; percent of dexamethasone control, DMSO zero
Description: NIH Chemical Genomics Center [NCGC] U.S. Environmental Protection Agency [EPA] National Institutes of Environmental Health Sciences [NIEHS] National Toxicology Program [NTP] NCGC Assay Overview The Glucocorticoid receptor (GR), a nuclear receptor subfamily member and its natural ligands includes […] etc. The GR is a validated drug target for inflammation. GR ligands such as dexamethasone are clinically available as anti-inflammatory drugs. Glucocorticoids implicate role in carbohydrate, protein and lipid metabolisms and programmed cell death. They are also a component of many chemotherapy regimens for the treatment of leukemias, lymphomas, and myelomas because of their role in the induction of apoptosis.
NCGC Assay Protocol Summary Using a beta-lactamase reporter-gene under control of glucocorticoid response element (GRE), a cell-based assay [CellSensor MMTV-bla HeLa cell line assay developed by Invitrogen] was used to measure GR ligands signaling. CellSensor MMTV-bla HeLa cells were used with assay medium containing 1% charcoal/dextran treated FBS, 0.1 mM NEAA, 1 mM sodium pyruvate and 25mM HEPES. The assay was performed in clear bottom black Greiner 1536-well plates. Dexamethasone and Mifepristine were used in the screen as agonist and antagonist positive controls respectively. Library compounds were measured for their ability to stimulate the reporter gene activity. Compounds were screened in a titration series in 1536-well format. The fluorescence intensity (405 nm excitation, 460/530 nm emission) was measured using an EnVision plate reader. Data was normalized relative to Dexamethasone control (0.1 uM, 100%), and DMSO only wells (basal, 0%). Concentration-response titration points for each compound were fitted to the Hill equation yielding concentrations of half-maximal stimulation (EC50) and maximal response (efficacy) values. qHTS protocol for GR beta-lactamase assay in agonist mode [Step] [Parameter] [Value] [Description] 1. Reagent; 6 uL; 1500 cells/well 2. Incubation; 37 C for 3-5 hrs 3. Compounds; 23 nL; 0.59 nM to 92 uM 4. Controls (Dexamethasone); 23 nL, - One column with dose response, start 4.6uM, 1:3 dilutions in duplicates - Final concentrations of 0.1 uM and 2 nM in two columns 5. Incubation; 37 C for 18 hrs 6. Detection reagent; 1 uL of CCF4-dye 7. Incubation; RT for 2 hrs 8. Detection; Fluorescence; Envision plate reader

Chain of Glucocorticoid receptor (Homo sapiens) (P04150 whole entry, looked up): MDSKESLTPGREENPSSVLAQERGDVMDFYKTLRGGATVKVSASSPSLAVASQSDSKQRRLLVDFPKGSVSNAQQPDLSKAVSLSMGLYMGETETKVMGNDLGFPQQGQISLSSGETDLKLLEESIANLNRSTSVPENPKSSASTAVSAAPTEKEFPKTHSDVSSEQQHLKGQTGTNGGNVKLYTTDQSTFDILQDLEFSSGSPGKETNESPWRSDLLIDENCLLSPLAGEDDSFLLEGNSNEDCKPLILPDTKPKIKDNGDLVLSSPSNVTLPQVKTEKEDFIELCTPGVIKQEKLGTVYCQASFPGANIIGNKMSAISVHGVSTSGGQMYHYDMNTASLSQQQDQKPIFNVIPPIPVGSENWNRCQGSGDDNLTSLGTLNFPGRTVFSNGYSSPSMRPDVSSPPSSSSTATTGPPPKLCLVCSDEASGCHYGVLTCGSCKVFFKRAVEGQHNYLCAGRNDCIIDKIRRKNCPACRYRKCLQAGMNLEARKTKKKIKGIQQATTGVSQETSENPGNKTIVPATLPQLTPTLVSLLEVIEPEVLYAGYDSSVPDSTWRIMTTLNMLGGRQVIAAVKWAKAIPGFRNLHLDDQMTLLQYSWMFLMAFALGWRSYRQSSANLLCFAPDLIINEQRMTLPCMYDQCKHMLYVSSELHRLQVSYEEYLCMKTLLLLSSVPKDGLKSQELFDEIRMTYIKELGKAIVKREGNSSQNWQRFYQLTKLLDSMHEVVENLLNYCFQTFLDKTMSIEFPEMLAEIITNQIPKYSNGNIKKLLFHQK

Row | SMILES | activation
1 | OC1CCCC1 | 0.774%
2 | C1CCCC1 | 2.06%
3 | CC(=O)c1cccc([N+](=O)[O-])c1 | 1.38%
4 | CC#N | -2.4%
5 | C=C(C)C1CC=C(C)C(OC(C)=O)C1 (stereo not given) | 3.07%
6 | Nc1cccc([N+](=O)[O-])c1 | 0.474%
7 | Clc1ccc(Cl)c(Cl)c1Cl | 16% and -12%
8 | COC(=O)CCC(=O)OC | -3.79%
9 | CC(C=O)Cc1ccc(C(C)(C)C)cc1 (stereo not given) | -5.34%
10 | Cc1ccccc1C(=O)O | -5.56%
11 | O=C(O)/C=C/C(=O)O | 27.1%
12 | CCOC(=O)C(C)C(C)=O (stereo not given) | -10.2%
13 | c1ccc(Oc2ccccc2)cc1 | 2.66% and -3.4%
14 | Cc1cc(C)cc(O)c1 | -1.28%
15 | CCCCCCCCCCCCOCC1CO1 (stereo not given) | 7.49%
16 | O=C(O[C@@H](C(=O)O)[C@@H](OC(=O)c1ccccc1)C(=O)O)c1ccccc1 | -3.12%
17 | CCOCCO | -1.34%
18 | O=C(O)c1cc(Cl)cc(Cl)c1 | -5.57%
19 | CCCCCCC(=O)O | 2.07%
20 | CCNS(=O)(=O)c1ccc(C)cc1 | -0.758%

Row | SMILES | activation
21 | COc1cccc(N)c1 | 1.73%
22 | CCCCC(CC)COCC1CO1 (stereo not given) | -12.2%
23 | CC(=O)Nc1ccc(N)cc1 | 1.17%
24 | CCCCCCCCCCCCC1CO1 (stereo not given) | 0.241%
25 | CCC(C)(C)OC | -0.431%
26 | CC(C)N=C=NC(C)C | 4.13%
27 | O=C(Cl)c1c(Cl)cccc1Cl | -4.67%
28 | c1ccc2c(c1)ccc1ncccc12 | -5.6%
29 | CC(C)(c1cc(Br)c(OCC(Br)CBr)c(Br)c1)c1cc(Br)c(OCC(Br)CBr)c(Br)c1 (stereo not given) | 11.6%
30 | CC(C)CO | -3.71%
31 | Nc1ccc(F)cc1F | -11.6%
32 | O=[N+]([O-])c1cc(C(F)(F)F)ccc1Cl | -0.113%
33 | C=CCCC | 5.54%
34 | C=Cc1ccccn1 | -3.05%
35 | CC(C)=CCl | 2.68%
36 | CCC(C)(C)C(=O)O | -7.32%
37 | CC(=O)c1nccs1 | -5.55%
38 | CCN(C(=O)N(CC)c1ccccc1)c1ccccc1 | -1.59%
39 | Nc1cc(Cl)c([N+](=O)[O-])cc1O | -1.56%
40 | Cc1ccc(C)o1 | -6.27%

From PubChem BioAssay (NCATS)
